Reference: PubChem BioAssay (Tox21)
Records with an inconclusive call do not appear. Unmarked numbers belong to inactive results. Activity calls are given as the source filed them. The call rests on the fitted dose curve; in most records, active means well fitted curve in the direction sought with a large enough effect in the repeat runs; inconclusive means weak or mixed curves; inactive means no such curve, though single readings can be large; an effect the other way counts as inactive or inconclusive.

Each molecule was assayed against Cytochrome P450 1A2 (Homo sapiens) (UniProt P05177) (assay: Cytochrome P450 Family 1 Subfamily A Member 2 (CYP1A2) small molecule antagonists: luciferase reporter qHTS assay (AID 1671199)). Details: P450-Glo CYP1A2 enzyme, luciferin luminescence, 1 h; series mostly up to 53 µM; activity change, negative = inhibition: at the top concentration.
Chain of Cytochrome P450 1A2 (Homo sapiens) (P05177 whole entry, looked up): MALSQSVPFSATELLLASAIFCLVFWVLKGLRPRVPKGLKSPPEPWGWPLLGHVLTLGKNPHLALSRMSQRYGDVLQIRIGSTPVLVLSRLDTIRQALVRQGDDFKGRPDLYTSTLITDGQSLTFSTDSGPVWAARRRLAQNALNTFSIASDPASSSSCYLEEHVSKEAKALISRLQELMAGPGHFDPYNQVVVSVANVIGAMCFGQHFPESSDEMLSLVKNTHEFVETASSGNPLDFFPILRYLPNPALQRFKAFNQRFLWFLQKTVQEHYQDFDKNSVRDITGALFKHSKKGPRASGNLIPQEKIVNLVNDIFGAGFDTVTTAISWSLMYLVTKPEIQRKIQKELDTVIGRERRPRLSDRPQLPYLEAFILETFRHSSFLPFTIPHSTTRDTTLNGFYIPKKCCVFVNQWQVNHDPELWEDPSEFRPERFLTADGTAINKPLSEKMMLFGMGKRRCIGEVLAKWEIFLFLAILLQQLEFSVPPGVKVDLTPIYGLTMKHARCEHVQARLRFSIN
Outline: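 Luminescence from luciferin formed by CYP1A2 from a proluciferin substrate, read 20 min after detection reagent. Compound was pre-incubated 10 min with enzyme-substrate, and reaction started with NADPH regeneration solution for 1 h at room temperature; furafylline control.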
Further: nearly all actives have a fitted effect of over 50% in size.
On the % scale 0 is the no-effect control and ±100 the full control effect; potency means the concentration at half of the fitted maximal effect.

SMILES | activity change, negative = inhibition | Potency
CCCCCCCCCCCCCCOS(=O)(=O)O | 7.72% [at 115 µM] | –
CCC(C)c1cc(C(C)(C)C)c(O)c(C(C)(C)C)c1 (stereo not given) | – | 62.1 µM (active)
CCC(CC)Nc1ccc(C)c(C)c1 | – | 5.64 µM (active)
COc1ccc(-c2nc3ccc(C4=NNC(=O)CC4C)cc3[nH]2)cc1 (stereo not given) | – | 3.63 µM (active)
CCCCCCCCCCCC(=O)OC[C@@H](O)[C@H]1OC[C@H](OCCO)[C@H]1OCCO | -2.8% [at 115 µM] | –
Nc1cccc([N+](=O)[O-])c1 | – | 39.1 µM (active)
OCc1cc(C(O)CNCCCCCCOCCCCc2ccccc2)ccc1O (stereo not given) | 0.0753% | –
O=C1OC(=O)C2C3C=CC(C3)C12 (stereo not given) | -15% [at 115 µM] | –
O=C(O)c1ccc(-n2nc(-c3ccccc3O)nc2-c2ccccc2O)cc1 | 4.71% | –
C=C(C)C(=O)OCCOCC | – | 40.1 µM (active)
O=C(O)c1ccccc1Cl | -6.39% [at 115 µM] | –
Cc1ccc(C(C)OC(=O)C2(C)CCC(C(=O)O)C2(C)C)cc1 (stereo not given) | 3.85% | –
C/C=C/C=C/CO | -4.31% [at 115 µM] | –
CN(C)CCOC(c1ccccc1)c1ccc(Br)cc1 (stereo not given) | – | 17.4 µM (active)
C[Si](C)(CCCN)O[Si](C)(C)CCCN | – | 25.2 µM (active)
CCCCCCCCCCCCCCCCOS(=O)(=O)O | -11.7% | –
CCCCCCc1ccc(-c2ccc(C#N)cc2)cc1 | – | 31.2 µM (active)
C#Cc1cccc(Nc2ncnc3cc(OCCOC)c(OCCOC)cc23)c1 | -5.56% | –
Nc1ccc([N+](=O)[O-])c(C(F)(F)F)c1 | – | 11 µM (active)
C[N+]1(CC2COC(c3ccccc3)(C3CCCCC3)O2)CCCCC1 (stereo not given) | -8.51% | –
c1ccc(-c2ccccn2)nc1 | – | 71 µM (active)
CCCC(=O)Nc1ccc(O)c(C(C)=O)c1 | – | 9.77 µM (active)
Nc1cccc(S(=O)(=O)c2cccc(N)c2)c1 | -14.7% [at 115 µM] | –
CC(C)Nc1ccc(NC(C)C)c2c1C(=O)c1ccccc1C2=O | – | 2.34 µM (active)
O=C(O)C(S)C(S)C(=O)O (stereo not given) | -10.2% | –
CCOC(=O)C(=O)CCc1ccccc1 | -23.4% | –

What follows are molecules tested against Voltage-gated inwardly rectifying potassium channel KCNH2 (Homo sapiens) (UniProt Q12809) (assay: Human Ether-a-go-go-Related Gene (hERG) channel small molecule antagonists: fluorescence cell-based qHTS assay (AID 1671200;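 on activity change, negative = inhibition: hERG-expressing U2OS cells given a thallium stimulus after FluxOR II dye loading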)). Details: hERG-U2OS cells, FluxOR thallium flux fluorescence; series mostly up to 76.8 µM; activity change, negative = inhibition: at the top concentration.
Chain of Voltage-gated inwardly rectifying potassium channel KCNH2 (Homo sapiens) (Q12809 whole entry, looked up): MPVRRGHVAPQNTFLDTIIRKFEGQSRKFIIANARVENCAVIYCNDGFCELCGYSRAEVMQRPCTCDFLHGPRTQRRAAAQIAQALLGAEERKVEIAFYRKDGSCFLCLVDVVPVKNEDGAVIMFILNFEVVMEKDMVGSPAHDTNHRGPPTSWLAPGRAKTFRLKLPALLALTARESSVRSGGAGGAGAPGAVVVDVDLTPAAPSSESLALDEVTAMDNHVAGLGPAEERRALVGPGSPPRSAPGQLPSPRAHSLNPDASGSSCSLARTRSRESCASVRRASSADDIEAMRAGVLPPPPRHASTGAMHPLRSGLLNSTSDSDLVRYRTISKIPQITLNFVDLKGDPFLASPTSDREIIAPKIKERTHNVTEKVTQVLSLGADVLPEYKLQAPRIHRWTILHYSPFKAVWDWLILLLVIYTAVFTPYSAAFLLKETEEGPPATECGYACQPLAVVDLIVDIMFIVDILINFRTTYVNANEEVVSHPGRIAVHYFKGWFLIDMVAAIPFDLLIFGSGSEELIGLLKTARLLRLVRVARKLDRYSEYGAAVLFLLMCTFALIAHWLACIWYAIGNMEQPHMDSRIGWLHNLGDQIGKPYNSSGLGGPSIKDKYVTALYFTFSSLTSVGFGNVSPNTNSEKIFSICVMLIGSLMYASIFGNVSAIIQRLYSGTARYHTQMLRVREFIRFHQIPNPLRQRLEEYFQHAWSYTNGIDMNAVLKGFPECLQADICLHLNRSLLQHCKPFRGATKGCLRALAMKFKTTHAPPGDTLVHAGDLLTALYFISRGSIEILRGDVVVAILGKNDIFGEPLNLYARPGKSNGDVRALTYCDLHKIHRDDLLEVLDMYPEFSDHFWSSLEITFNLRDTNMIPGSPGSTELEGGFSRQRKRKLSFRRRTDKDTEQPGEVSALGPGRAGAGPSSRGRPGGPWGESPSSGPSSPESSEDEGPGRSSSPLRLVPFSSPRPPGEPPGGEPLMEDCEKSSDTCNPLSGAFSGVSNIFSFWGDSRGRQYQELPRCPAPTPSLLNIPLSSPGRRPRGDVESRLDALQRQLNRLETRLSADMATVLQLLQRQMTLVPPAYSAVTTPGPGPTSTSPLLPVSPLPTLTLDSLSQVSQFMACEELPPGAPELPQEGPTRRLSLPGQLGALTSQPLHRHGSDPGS
Outline: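 Kinetic two-minute fluorescence traces, sampled at 1 s, were collected following thallium stimulus of U2OS cells (1000 per well) that had been cultured overnight at 37 C and loaded with FluxOR II.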

SMILES | activity change, negative = inhibition | Potency
CCCCCCCCCCCCCCOS(=O)(=O)O | 3.24% | –
C[C@H](CCC(=O)O)[C@H]1CC[C@H]2[C@@H]3CC[C@@H]4C[C@H](O)CC[C@]4(C)[C@H]3C[C@H](O)[C@]12C | 0.954% | –
NCC(=O)O | 0.344% [at 15.8 µM] | –
CN(Cc1ccc(C(C)(C)C)cc1)Cc1cccc2ccccc12 | – | 19 µM (active)
CCC(CC)Nc1ccc(C)c(C)c1 | -20% | –
CC(=O)[O][Al] | 2.32% | –
COc1ccc(-c2nc3ccc(C4=NNC(=O)CC4C)cc3[nH]2)cc1 (stereo not given) | 3% [at 35.3 µM] | –
CCCCCCCCCCCC(=O)OC[C@@H](O)[C@H]1OC[C@H](OCCO)[C@H]1OCCO | -9.38% | –
Nc1cccc([N+](=O)[O-])c1 | 0.57% | –
C=CC(=O)OCCOc1ccccc1 | 15.1% | –
Cc1cc(N)c2cc(NC(=O)Nc3ccc4nc(C)cc(N)c4c3)ccc2n1 | -9.65% [at 35.3 µM] | –
OCc1cc(C(O)CNCCCCCCOCCCCc2ccccc2)ccc1O (stereo not given) | – | 2.68 µM (active)
O=C(O)c1ccc(-n2nc(-c3ccccc3O)nc2-c2ccccc2O)cc1 | 4.77% [at 35.3 µM] | –
C/C(=C(\CCOP(=O)(O)O)SC(=O)c1ccccc1)N(C=O)Cc1cnc(C)nc1N | 1.89% [at 6.97 µM] | –
CC(C)O.CC(C)O.CCOC(=O)/C=C(\C)O.CCOC(=O)/C=C(\C)O.[Ti] | -0.135% | –
C=C(C)C(=O)OCCOCC | 2.93% | –
CCOc1ccc(O)cc1 | 1.13% | –

SMILES | activity change, negative = inhibition | Potency
O=C(O)c1ccccc1Cl | -0.923% | –
Cc1ccc(C(C)OC(=O)C2(C)CCC(C(=O)O)C2(C)C)cc1 (stereo not given) | 2.22% [at 35.3 µM] | –
CN(C)CCOC(c1ccccc1)c1ccc(Br)cc1 (stereo not given) | – | 3.38 µM (active)
C[Si](C)(CCCN)O[Si](C)(C)CCCN | 3.44% | –
CCCCCCCCCCCCCCCCOS(=O)(=O)O | 0.74% [at 35.3 µM] | –
CCCCCCCCCCCCCCCCCCOS(=O)(=O)O | 21.9% | –
C#Cc1cccc(Nc2ncnc3cc(OCCOC)c(OCCOC)cc23)c1 | 2.74% [at 35.3 µM] | –
Nc1ccc([N+](=O)[O-])c(C(F)(F)F)c1 | -1.6% [at 35.3 µM] | –
CC(=O)c1ccc2c(c1)N(CCCN1CCC(CCO)CC1)c1ccccc1S2 | – | 3.01 µM (active)
C[N+]1(CC2COC(c3ccccc3)(C3CCCCC3)O2)CCCCC1 (stereo not given) | – | 15.1 µM (active)
c1ccc(-c2ccccn2)nc1 | -15.9% | –
CCCC(=O)Nc1ccc(O)c(C(C)=O)c1 | 0.414% [at 35.3 µM] | –
Nc1cccc(S(=O)(=O)c2cccc(N)c2)c1 | 0% | –
CC(C)Nc1ccc(NC(C)C)c2c1C(=O)c1ccccc1C2=O | -5.72% [at 35.3 µM] | –
C[C@@H]1C[C@H]2O[C@@]3(O[C@@H]2C(C)(C)O)[C@H](O)[C@@]2(C)[C@@H]4CC[C@H]5C(C)(C)[C@@H](O[C@@H]6OC[C@@H](O)[C@H](O)[C@H]6O)CC[C@@]56C[C@@]46CC[C@]2(C)[C@@H]13 | -1.04% [at 35.3 µM] | –
CO[C@@H]1[C@H](OC(=O)/C=C/C=C/C=C/C=C/C(=O)O)CC[C@]2(CO2)[C@H]1[C@@]1(C)O[C@@H]1CC=C(C)C | 6.46% | –
CCOC(=O)C(=O)CCc1ccccc1 | -4.82% [at 35.3 µM] | –
